aDG glyco act – alpha-DG glycosylation activation. Pro5-aDG cells, alpha-DG glycosylation AlphaScreen (IIH6); 0% Pro5, 100% B10-LARGE cell signal. activation, % at 10 µM. hit rate 0.22% among 360,000. AID 624168;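 active = activation of at least 8% versus controls, or a plate z-score of at least 8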;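 also: Pro5 are CHO cells carrying HIG-tagged alpha-DG that lacks glycosylation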
ARNT-TACC3 inh – ARNT/TACC3 interaction disruption; AlphaScreen His-ARNT PAS-B/GST-TACC3 binding, luminescence; TACC3 fragment carries E629A point mutation; inhibition, % at 9.99 µM; hit rate 0.66% among 390,000; AID 623870;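 active = mean inhibition of replicates at least 50% and at least half of replicates each reaching 50%; inconclusive = half or more replicates reach 50% but mean below 50%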;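 also: 0% = complete ARNT plus TACC3 wells and 100% = ARNT alone without TACC3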
A1 inh – inhibitors of the anti-apoptotic protein A1, read as caspase activation | MEF A1-2A-BIM cells, Caspase-Glo 3/7 luminescence, 3 h; percent of clofoctol response, vehicle zero | caspase activation, % (no concentration beside the values) | hit rate 0.066% among 330,000 | AID 2462;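 active = over half of replicate activation scores above 10%, or exactly half above 10 with the replicate mean above 10; inconclusive = replicate mean below 10 yet half the replicates above 10; inactive = over half of replicates below 10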
AI-2 QS mod – modulates the Vibrio harveyi AI-2 quorum sensing system; Vibrio harveyi JMH597 AI-2 luminescence/OD600 ratio, 9 h; stronger effect = lower value; strain lacks LuxN and CqsS sensors; 0 = neutral-control median; activity change, % at 7.5 µM; hit rate 0.4% among 300,000; AID 2094; in the data active = activity change below about -75%, passing the limit was not always enough; inconclusive = no clear call, values can overlap the other calls;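 also: luminescence divided by OD600 gain over 9 h not by final OD600 alone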
Mot1-301 SUMO – inhibitors of SUMOylation pathway: yeast Mot1-301 growth rescue. S. cerevisiae Mot1-301 growth rescue, ATP luminescence, 38.5C; percent above DMSO median, 100 means doubled. growth rescue, % at 18.8 µM. hit rate 1% among 320,000. AID 2716;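 active = every valid replicate shows activation above 250% relative to neutral control wells; inactive = the rest, any valid replicate at or below 250%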;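 also: OY570 slx delta 5 strain wells were the positive control but not used for scaling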
JMH597 growth – retest Vibrio harveyi JMH597 growth inhibition. shares compounds with AI-2 QS mod. OD600 absorbance, 9 h; lacks LuxN and CqsS sensors. growth inhibition, % at 7.5 µM. hit rate 1% among 750;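 active = every replicate shows growth inhibition above 50%; inconclusive = at least half, but not all, replicates pass that cutoff; inactive = fewer than half of replicates pass it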
BB721 const-QS lum – retest counter-screen: BB721 constitutive quorum sensing luminescence decrease; hit rate 95% among 750; inhibition, % at 7.5 µM; Vibrio harveyi BB721 luminescence, 9 h; shares compounds with AI-2 QS mod;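 active = inhibition above about 80% in every replicate, not just on average, limit read from the data; inconclusive = at least half of replicates past the limit, but not all; inactive = fewer than half of replicates past the limit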
BB721 growth – retest Vibrio harveyi BB721 growth inhibition | shares compounds with AI-2 QS mod | OD600 absorbance, 9 h | growth inhibition, % at 7.5 µM | hit rate 3% among 750 | AID 2728;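 active = every replicate shows growth inhibition above 50%; inconclusive = at least half but not all replicates above 50% inhibition; inactive = under half of replicates above 50% inhibition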
AI-2 QS JMH597 – Vibrio harveyi AI-2 signaling luminescence modulation – JMH597 strain, confirmation. shares compounds with AI-2 QS mod. AID 2736. inhibition, % at 7.5 µM. Vibrio harveyi JMH597 AI-2 quorum sensing luminescence, 9 h; luxN and CqsS knockout, AI-2 only. hit rate 97% among 750;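 active = every replicate shows more than 75% inhibition of signal versus neutral control wells; inconclusive = half to three quarters of replicates exceed 75% inhibition; inactive = fewer than half of replicates exceed 75% inhibition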
Starred values were filed as active, the others as inactive. A selection: hits, their analogues and other compounds. The true share with any hit is near 1.8%.

Results for CCOC(=O)N1CCN(Cc2nc(CC3CC3)no2)CC1 ?
aDG glyco act: 0; ARNT-TACC3 inh: -5; A1 inh: 0; AI-2 QS mod: 17; Mot1-301 SUMO: 1

What do the screens show for `Cc1ccc(S(=O)(=O)c2ccc(C)cc2)cc1`?
aDG glyco act: 1; ARNT-TACC3 inh: -3; A1 inh: 0; AI-2 QS mod: -92*; Mot1-301 SUMO: -1; JMH597 growth: 1; BB721 const-QS lum: 98*; BB721 growth: -23; AI-2 QS JMH597: 100*

How did CCCCC(Br)C(=O)Nc1ccc(S(=O)(=O)Nc2cc(C)nc(C)n2)cc1 (stereo unspecified) do in these assays?
aDG glyco act: 0; ARNT-TACC3 inh: 0; A1 inh: 0; AI-2 QS mod: -86*; Mot1-301 SUMO: 2; JMH597 growth: -12; BB721 const-QS lum: 88*; BB721 growth: 3; AI-2 QS JMH597: 90*

How did C/C(=N/NC(=O)c1ccncc1)c1ccc(NC(=O)c2ccccc2)cc1 do in these assays?
aDG glyco act: 0; ARNT-TACC3 inh: -1; A1 inh: -1; AI-2 QS mod: 4; Mot1-301 SUMO: -1

Results for COc1ccc(NC(=O)/C(C#N)=C\c2ccc(Br)o2)cc1 ?
aDG glyco act: 0; ARNT-TACC3 inh: 0; A1 inh: -1; AI-2 QS mod: 15; Mot1-301 SUMO: 7

Results for O=C(COc1ccccc1Cl)NCCC1=CCCCC1 ?
aDG glyco act: 0; ARNT-TACC3 inh: 5; A1 inh: 3; AI-2 QS mod: 17; Mot1-301 SUMO: -10

Results for O=C(Cn1cccc1C(=O)c1ccccc1)NCCCN1CCOCC1 ?
aDG glyco act: 0; ARNT-TACC3 inh: 11; A1 inh: 0; AI-2 QS mod: 18; Mot1-301 SUMO: -13

Results for Clc1ccc(CON/C=N/c2ncnc3sccc23)cc1 ?
aDG glyco act: 4; ARNT-TACC3 inh: -3; A1 inh: 0; AI-2 QS mod: -93*; Mot1-301 SUMO: 8; JMH597 growth: 17; BB721 const-QS lum: 98*; BB721 growth: 10; AI-2 QS JMH597: 99*

What do the screens show for `O=C(CSc1n[nH]c(=O)n1C1CC1)Nc1ccc(Cl)c(Cl)c1`?
aDG glyco act: 0; ARNT-TACC3 inh: 43; A1 inh: 0; AI-2 QS mod: -83*; Mot1-301 SUMO: 4; JMH597 growth: -16; BB721 const-QS lum: 88*; BB721 growth: -7; AI-2 QS JMH597: 91*

What do the screens show for `CC1(C)C(=O)Nc2ccccc2N1C(=O)COC(=O)CCSc1ccccc1`?
aDG glyco act: 0; ARNT-TACC3 inh: 1; A1 inh: 1; AI-2 QS mod: -85*; JMH597 growth: 7; BB721 const-QS lum: 92*; BB721 growth: -29; AI-2 QS JMH597: 95*

What do the screens show for `CCOc1ccc(OCCSc2nc3ccccc3[nH]2)cc1`?
aDG glyco act: 1; ARNT-TACC3 inh: -1; A1 inh: 0; AI-2 QS mod: 3; Mot1-301 SUMO: 7

Results for Cc1nc(C)c(C(=O)Nc2ccc(Oc3ccccc3)cc2)o1 ?
aDG glyco act: 2; ARNT-TACC3 inh: 0; A1 inh: -2; AI-2 QS mod: -83*; Mot1-301 SUMO: 4; JMH597 growth: 11; BB721 const-QS lum: 91*; BB721 growth: -43; AI-2 QS JMH597: 94*

How did O=C(CN1C(=O)c2ccccc2S1(=O)=O)Nc1ccc(S(=O)(=O)N2CCCC2)cc1 do in these assays?
aDG glyco act: 0; ARNT-TACC3 inh: -3; A1 inh: 0; AI-2 QS mod: -95*; Mot1-301 SUMO: 62; JMH597 growth: 13; BB721 const-QS lum: 98*; BB721 growth: 29; AI-2 QS JMH597: 98*

How did Cc1ccc(Nc2nc(N)nc(CN3CCN(Cc4ccc5c(c4)OCO5)CC3)n2)cc1Cl do in these assays?
aDG glyco act: 2; ARNT-TACC3 inh: 18; A1 inh: 0; AI-2 QS mod: 10; Mot1-301 SUMO: 1

Results for Cc1ccc(O)c(N/C=C/C(=O)c2ccc(F)cc2)c1 ?
aDG glyco act: 0; ARNT-TACC3 inh: 18; A1 inh: -7; AI-2 QS mod: inconclusive; Mot1-301 SUMO: 7; JMH597 growth: 21; BB721 const-QS lum: 86*; BB721 growth: 33; AI-2 QS JMH597: 89*

Results for O=[N+]([O-])c1ccc(N2CCN(c3ccc(F)cc3)CC2)cc1 ?
aDG glyco act: 0; ARNT-TACC3 inh: 0; A1 inh: 1; AI-2 QS mod: 8; Mot1-301 SUMO: 11

What do the screens show for `O=C(/C=C/c1ccc([N+](=O)[O-])cc1)N1CCN(S(=O)(=O)c2cccs2)CC1`?
aDG glyco act: 0; ARNT-TACC3 inh: -1; A1 inh: 1; AI-2 QS mod: 25; Mot1-301 SUMO: 20

What do the screens show for `COc1cc(CN2CCc3ccccc3C2)cc([N+](=O)[O-])c1O`?
aDG glyco act: 0; ARNT-TACC3 inh: -2; A1 inh: 1; Mot1-301 SUMO: 4

Results for COc1ccc(CC(=O)Nc2ccc(S(=O)(=O)Nc3ncccn3)cc2)cc1 ?
aDG glyco act: 0; ARNT-TACC3 inh: -4; A1 inh: 0; AI-2 QS mod: -91*; Mot1-301 SUMO: -19; JMH597 growth: 0; BB721 const-QS lum: 93*; BB721 growth: 21; AI-2 QS JMH597: 96*

How did O=C(CN1C(=O)c2ccccc2S1(=O)=O)Nc1ccc(S(=O)(=O)N2CCCCC2)cc1 do in these assays?
aDG glyco act: 0; ARNT-TACC3 inh: 5; A1 inh: 0; AI-2 QS mod: -85*; Mot1-301 SUMO: 17; JMH597 growth: 42; BB721 const-QS lum: 96*; BB721 growth: 39; AI-2 QS JMH597: 98*

Results for O=C(NC(O)C(=O)c1ccccc1)c1ccccn1 (stereo unspecified) ?
aDG glyco act: 0; ARNT-TACC3 inh: 7; A1 inh: 0; AI-2 QS mod: -6; Mot1-301 SUMO: -12

Results for O=C(Cn1cnc2c(nc3n2CCCCC3)c1=O)Nc1cccc(C(F)(F)F)c1 ?
aDG glyco act: 0; ARNT-TACC3 inh: 4; A1 inh: 0; AI-2 QS mod: -86*; Mot1-301 SUMO: -8; JMH597 growth: -9; BB721 const-QS lum: 95*; BB721 growth: 5; AI-2 QS JMH597: 96*

How did CCOC(=O)c1cnc(Cc2ccccc2)[nH]c1=O do in these assays?
aDG glyco act: 0; ARNT-TACC3 inh: -14; A1 inh: 0; AI-2 QS mod: 13; Mot1-301 SUMO: -5

Assay outcomes from PubChem BioAssay.
